The assay can be described thus: NCI Yeast Anticancer Drug Screen. Data for the wt2 strain (AID 169).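 Note: 0% = growth of vehicle-treated yeast cultures.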 The settings on record: S. cerevisiae wt2 strain growth inhibition, active compounds read high. On the procedure: Growth inhibition of yeast strains with defined genetic alterations is measured as a screen for potential anti-cancer activity. Selected strains with alterations in DNA damage repair or cell cycle control were exposed to compounds and growth inhibition was measured relative to vehicle treated controls. The strain used in this assay is wt2

In PubChem BioAssay (NCI) one finds growth inhibition data, which are given here for 8 compounds.

Each structure is given as a SMILES string. About 79,000 compounds went through this panel and 15% of them were active in at least one assay; those are over-represented in the sample as a whole. Unmarked numbers belong to inactive results. Active and inactive are the calls of the source. Cut-off read from the data, not from the text of the source: active = growth inhibition above about 70%; inactive = the rest.

Take `Nc1cccc(-c2cc[cH-]c2)c1.[Fe+2].c1cc[cH-]c1`: the growth inhibition was 6% (at 1.2 µM); 4% (at 3.7 µM); 9% (at 11.0 µM); 3% (at 33.0 µM); 95% (active) (at 100.0 µM).
For `ClCCCOc1c(Cl)cc(Cl)cc1Cl` the same measures were -7%, 1%, -7%, -2% and -8%.
With `O=S(=O)(c1ccccc1)N1CN2CN(C1)CN(S(=O)(=O)c1ccccc1)C2`, the growth inhibition (at 1.2 µM) was -9%; the growth inhibition (at 3.7 µM) is 9%; the growth inhibition (at 11.0 µM) is -14%; the growth inhibition (at 33.0 µM) is -5%; the growth inhibition (at 100.0 µM) is 5%.
With `O=[N+]([O-])c1cccc2nc3ccccc3c(NCCCN3CCCCC3)c12`, the growth inhibition (at 1.2 µM) is 1%; the growth inhibition (at 3.7 µM) was 39%; the growth inhibition (at 11.0 µM) is 89% (active); the growth inhibition (at 33.0 µM) was 97% (active); the growth inhibition (at 100.0 µM) was 98% (active).
For `O=C(NNc1ccccc1)C(CCCCNS(=O)(=O)Cc1ccccc1)NS(=O)(=O)Cc1ccccc1` (stereo not given), the growth inhibition (at 1.2 µM) is 2%; the growth inhibition (at 3.7 µM) was 6%; the growth inhibition (at 11.0 µM) is 22%; the growth inhibition (at 33.0 µM) is 28%; the growth inhibition (at 100.0 µM) was 51%.
Consider `C=COC(=O)N[C@H]1CCc2cc(OC)c(OC)c(OC)c2-c2ccc(SC)c(=O)cc21`, for which the growth inhibition (at 1.2 µM) was -3%; the growth inhibition (at 3.7 µM) was -4%; the growth inhibition (at 11.0 µM) was -3%; the growth inhibition (at 33.0 µM) is 1%; the growth inhibition (at 100.0 µM) is 76% (active).
In the case of `O=C(O)c1cc2c(cc1S(=O)(=O)O)C1C(C3C2C2(Cl)C(Cl)=C(Cl)C3(Cl)C2(Cl)Cl)C2(Cl)C(Cl)=C(Cl)C1(Cl)C2(Cl)Cl` (stereo not given), the growth inhibition was 1% (at 1.2 µM); 0% (at 3.7 µM); 12% (at 11.0 µM); 90% (active) (at 33.0 µM); 96% (active) (at 100.0 µM).
The like results for `COC1/C=C\C=C(/C)C(=O)NC2=CC(=O)C(=O)C(=C2O)CC(C)CC(OC)C(O)C(C)/C=C(\C)C1OC(N)=O` (stereo not given) were, in that order, 6%, 7%, 89% (active), 96% (active) and 96% (active).
